In the first assay the target is Cyclin-dependent kinase 2 (Homo sapiens) (UniProt P24941). The following applies: at 0.1 µM.
Regarding `CNC(=O)c1cncc(/C=C/c2c(C)cccc2C)c1`, the inhibition – broadly, the change of the read-out against control, counted positive when it falls – is -1.1%.

As for `C/C(Nc1ccc(S(N)(=O)=O)cc1)=C1/C(=O)Nc2ccccc21`, the inhibition was 8.8%.

As to `NC(=O)c1ccc(Oc2nccc(-c3c(-c4ccc(F)cc4)ncn3C3CCNCC3)n2)cc1`, the inhibition stood at 3.03%.

Take `NC(=O)Cc1ccccc1Oc1nccc(-c2c(-c3ccc(F)cc3)ncn2C2CCNCC2)n1`: the inhibition stood at 1.82%.

For `NCc1ccc(-n2c(-c3nonc3N)nc3cnccc32)cc1`, the inhibition turned out to be 10.1%.

For `O=C(Nc1n[nH]c2cc(-c3cc(F)ccc3F)ccc12)C1CC1`, the inhibition was found to be 2.48%.

As for `NS(=O)(=O)c1ccc(N/N=C2\C(=O)Nc3ccc(-c4cnco4)cc32)cc1`, the inhibition worked out at 67.2%.

Turning to `N#Cc1ccc(Oc2nccc(-c3c(-c4ccc(F)cc4)ncn3C3CCNCC3)n2)cc1`, the inhibition was 1.81%.

On to `O=C(Nc1n[nH]c2nc(-c3ccco3)ccc12)C1CC1`, for which the inhibition was -0.16%.

In the case of `NS(=O)(=O)c1ccc(Nc2cc(-c3ccc(O)c(F)c3)n[nH]2)cc1`, the inhibition was 59.9%.

Regarding `COc1cccc(-n2cnc3c(N/N=C/c4ccncc4)ncnc32)c1`, the inhibition is -3.22%.

Regarding `COc1cc(N2CCN(C(C)C)CC2)ccc1Nc1nc(Nc2ccc(F)cc2C(=O)NC[C@@H](O)CO)c2cc[nH]c2n1`, the inhibition stood at 0.16%.

For `Fc1ccc(-c2ncn(C3CCNCC3)c2-c2ccnc(Oc3ccc4c(c3)OCO4)n2)cc1`, the inhibition came out at 3.24%.

`COc1cc(Nc2ncc(-c3ccccc3)o2)cc(OC)c1OC`: the inhibition worked out at 0.79%.

For `Fc1ccc(-c2nc3n(c2-c2ccncc2)CCS3)cc1`, the inhibition is 0.41%.

Take `COc1ccc(C2=C(N3CCc4ccccc43)C(=O)NC2=O)cc1`: the inhibition stood at 4.49%.

As for `C[C@@H](Oc1cc(-n2cnc3ccc(OCC4CCN(C)CC4)cc32)sc1C(N)=O)c1ccccc1Cl`, the inhibition turned out to be 2.66%.

For `O=C(NCC1CC1)c1ccc(-c2cccc(C(=O)NC3CC3)c2)cc1`, the inhibition is 2.3%.

In the case of `Fc1ccc(-c2ncn(CCCN3CCOCC3)c2-c2ccncc2)cc1`, the inhibition is 2.29%.

Another assay shares this target. To be noted: at 1 µM.
As to `NS(=O)(=O)c1ccc(N/N=C2\C(=O)Nc3ccc(C(=O)NCCCn4ccnc4)cc32)cc1`, the inhibition was 82.4%.

As to `O=C(Nc1ccc(Oc2ccc3[nH]c(NC(=O)c4ccccc4)nc3c2)cc1)Nc1cc(C(F)(F)F)ccc1F`, the inhibition is 4.67%.

For the molecule `COc1ccc2cc(-c3c(-c4ccncc4)nc(-c4ccc([S+](C)[O-])cc4C)n3C)ccc2c1` (centres undefined), the inhibition came out at 1.29%.

`Cc1ccc(NC(=O)c2ccoc2)cc1-c1ccc(C(=O)NCC2CC2)cc1`: the inhibition is 3.1%.

For `C[C@@H](Oc1cc(-n2cnc3ccc(OC4CCN(C)CC4)cc32)sc1C(N)=O)c1ccccc1Cl`, the inhibition amounted to 2.09%.

For the molecule `CN(c1ccc(NC(=O)Nc2c(Cl)cccc2Cl)cc1)c1ccnc(Nc2cccc(CS(C)(=O)=O)c2)n1`, the inhibition came out at 2.62%.

For the molecule `Fc1ccc(-c2ncn(C3CCNCC3)c2-c2ccnc(Oc3ccc(Oc4ccccc4)cc3)n2)cc1`, the inhibition is 4.3%.

In the case of `COc1cccc(/C=N/Nc2ncnc3c2cnn3-c2cccc(OC)c2)c1`, the inhibition amounted to 3.83%.

Consider `O=C(Nc1n[nH]c2nc(-c3ccc(O)cc3)c(Br)cc12)C1CC1`, for which the inhibition worked out at 73%.

As for `COc1cc2ncn(-c3cc(OCc4ccccc4C(F)(F)F)c(C(C)=O)s3)c2cc1OC`, the inhibition was 3.96%.

For the molecule `Cc1ccc(C(=O)NC2CCC2)cc1-c1ccc(C(=O)NCC2CC2)cc1`, the inhibition was determined as 3.3%.

Regarding `COC(=O)Nc1nc2ccc(Sc3ccc(NC(=O)Nc4cc(C(F)(F)F)ccc4F)cc3)cc2[nH]1`, the inhibition is 0.81%.

As to `COc1ccc(-c2ccc3c(NC(=O)C4CC4)n[nH]c3n2)cc1`, the inhibition stood at 4.59%.

For the molecule `Cc1ccc(C(=O)NC(C)C)cc1-c1ccc(C(=O)NCC2CC2)cc1`, the inhibition stood at 0.52%.

Take `O=C(Nc1n[nH]c2cc(-c3ccccc3)ccc12)C1CC1`: the inhibition is 8.54%.

For `CNC(=O)c1cncc(/C=C/c2c(C)cccc2C)c1`, the inhibition is -2.25%.

With `C/C(Nc1ccc(S(N)(=O)=O)cc1)=C1/C(=O)Nc2ccccc21`, the inhibition is 48.1%.

For `NC(=O)c1ccc(Oc2nccc(-c3c(-c4ccc(F)cc4)ncn3C3CCNCC3)n2)cc1`, the inhibition was 4.26%.

For the molecule `NC(=O)Cc1ccccc1Oc1nccc(-c2c(-c3ccc(F)cc3)ncn2C2CCNCC2)n1`, the inhibition was found to be 2.1%.

As to `NCc1ccc(-n2c(-c3nonc3N)nc3cnccc32)cc1`, the inhibition was 31.4%.

`O=C(Nc1n[nH]c2cc(-c3cc(F)ccc3F)ccc12)C1CC1`: the inhibition stood at 11.6%.

`NS(=O)(=O)c1ccc(N/N=C2\C(=O)Nc3ccc(-c4cnco4)cc32)cc1`: the inhibition was 74.7%.

With `N#Cc1ccc(Oc2nccc(-c3c(-c4ccc(F)cc4)ncn3C3CCNCC3)n2)cc1`, the inhibition is 2.89%.

Turning to `O=C(Nc1n[nH]c2nc(-c3ccco3)ccc12)C1CC1`, the inhibition was 3.89%.

Consider `NS(=O)(=O)c1ccc(Nc2cc(-c3ccc(O)c(F)c3)n[nH]2)cc1`, for which the inhibition came out at 86.9%.
